Measured values published in PubChem BioAssay (NCI).
Compounds without any hit were thinned out: in the full panel of roughly 79,000, 15% have a hit. Activity calls are given as the source filed them. Cut-off read from the data, not from the text of the source: active = growth inhibition above about 70%; inactive = the rest.

Assays:
[1] = NCI Yeast Anticancer Drug Screen. Data for the rad50 strain (AID 155);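 note: 0% = growth of vehicle-only cultures of the same strain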; conditions: S. cerevisiae rad50 strain growth inhibition, stronger effect = higher value
Summary of the method: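 A DNA repair-deficient yeast mutant serves as the test organism; compound-induced growth inhibition is calculated against vehicle-treated cells.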

[2] = NCI Yeast Anticancer Drug Screen. Data for the mec2-1 strain (AID 157); conditions: S. cerevisiae mec2-1 strain, stronger effect = higher value
Summary of the method: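 Each compound was tested on mec2-1 yeast, a strain altered in DNA damage repair or cell cycle control. Growth inhibition is reported relative to vehicle.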

[3] = NCI Yeast Anticancer Drug Screen. Data for the sgs1 mgt1 strain (AID 161);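 note: 0% = growth of cultures given vehicle only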; conditions: S. cerevisiae sgs1 mgt1 strain, stronger effect = higher value
Summary of the method: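 Genetically altered yeast, compound exposure, growth inhibition relative to vehicle.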

[4] = NCI Yeast Anticancer Drug Screen. Data for the cln2 rad14 strain (AID 165);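 note: 0% = growth equal to vehicle treated cultures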; conditions: S. cerevisiae cln2 rad14 strain, stronger effect = higher value
Summary of the method: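 Test compounds were added to cln2 rad14 yeast cultures; inhibition of growth was then determined by comparison with vehicle treatment.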

[5] = NCI Yeast Anticancer Drug Screen. Data for the bub3 strain (AID 167); conditions: S. cerevisiae bub3 mutant strain, stronger effect = higher value
Summary of the method: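 Inhibition values come from growth of compound-treated mutant yeast normalised to vehicle-treated controls.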

[6] = NCI Yeast Anticancer Drug Screen. Data for the mlh1 rad18 strain (AID 175); conditions: S. cerevisiae mlh1 rad18 strain growth inhibition, stronger effect = higher value
Summary of the method: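 Inhibition values reflect reduced growth of mutant yeast versus vehicle-treated controls following compound exposure; the mutations affect DNA damage repair.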

[7] = at 5.0 µM (retest, dose inferred, filed as 0.5)
[8] = at 50.0 µM (retest, dose inferred, filed as 5.0)

Measured: growth inhibition

O=C1CC2Sc3ccccc3N=C2N1c1ccc(Cl)cc1Cl (configuration not stated)
active: [1]; [8] 96% | [1]; at 50.0 µM 88.2% | [2]; [8] 100% | [2]; at 50.0 µM 93.2% | [3]; [8] 100% | [3]; at 50.0 µM 88.8% | [4]; [8] 73% | [5]; [8] 99% | [5]; at 50.0 µM 92% | [6]; [8] 98% | [6]; at 50.0 µM 89.6%
inactive: [1]; [7] 36% | [2]; [7] 33% | [3]; [7] 42% | [4]; [7] 34% | [4]; at 50.0 µM 65.2% | [5]; [7] 39% | [6]; [7] 47%

Cc1cc([N+](=O)[O-])c2nnnn2c1
inactive: [1]; [7] 5% | [1]; [8] 59% | [1]; at 50.0 µM -1.75% | [2]; [7] 2% | [2]; [8] 28% | [2]; at 50.0 µM 1.4% | [3]; [7] 0% | [3]; [8] 31% | [3]; at 50.0 µM -15.2% | [4]; [7] -1% | [4]; [8] 4% | [4]; at 50.0 µM -9.75% | [5]; [7] -1% | [5]; [8] 28% | [5]; at 50.0 µM 22.4% | [6]; [7] 7% | [6]; [8] 65% | [6]; at 50.0 µM 34%

S=C=NCCCCCCN=C=S
active: [1]; [8] 99% | [1]; at 50.0 µM 99.6% | [2]; [8] 99% | [2]; at 50.0 µM 99.5% | [3]; [8] 99% | [3]; at 50.0 µM 99.3% | [4]; [8] 99% | [4]; at 50.0 µM 99.3% | [5]; [8] 99% | [5]; at 50.0 µM 99.3% | [6]; [7] 79% | [6]; [8] 99% | [6]; at 50.0 µM 99.2%
inactive: [1]; [7] 36% | [2]; [7] 41% | [3]; [7] 59% | [4]; [7] 21% | [5]; [7] 58%

N=c1ccc2c(c1)[nH]c1c3ccccc3[nH]c3cccc2c31
inactive: [2]; [7] 27% | [3]; [7] 23% | [4]; [7] 21% | [5]; [7] 18% | [6]; [7] 33%
active: [1]; [7] 81% | [1]; [8] 98% | [1]; at 50.0 µM 81.8% | [2]; [8] 98% | [2]; at 50.0 µM 84% | [3]; [8] 98% | [3]; at 50.0 µM 89.1% | [4]; [8] 98% | [4]; at 50.0 µM 90% | [5]; [8] 98% | [5]; at 50.0 µM 88.3% | [6]; [8] 97% | [6]; at 50.0 µM 87%

C/C(=N\N(C)C(=S)Nc1ccccc1)c1ccccn1
inactive: [1]; [7] -2% | [1]; [8] 11% | [2]; [7] -4% | [2]; [8] 9% | [2]; at 50.0 µM 63.2% | [3]; [7] -6% | [3]; [8] 22% | [4]; [7] -5% | [4]; [8] -18% | [4]; at 50.0 µM 54.9% | [5]; [7] -12% | [5]; [8] 36% | [6]; [7] -10% | [6]; [8] 65% | [6]; at 50.0 µM 61.8%
active: [1]; at 50.0 µM 93.5% | [3]; at 50.0 µM 71.7% | [5]; at 50.0 µM 82%

O=c1ncccn1[C@@H]1O[C@H](CO)[C@H](O)C1O (some centres not stated)
inactive: [1]; [7] 21% | [1]; [8] 22% | [1]; at 50.0 µM 64.3% | [2]; [7] 13% | [2]; [8] 12% | [2]; at 50.0 µM 28.4% | [3]; [7] 15% | [3]; [8] 12% | [3]; at 50.0 µM 4.15% | [4]; [7] 10% | [4]; [8] 12% | [4]; at 50.0 µM 10.8% | [5]; [7] 23% | [5]; [8] 10% | [5]; at 50.0 µM -5.75% | [6]; [7] 7% | [6]; [8] 31% | [6]; at 50.0 µM -9.3%

CCOc1ccc(N=NS(=O)(=O)O)cc1
inactive: [1]; [7] -8% | [1]; [8] 14% | [1]; at 50.0 µM 61.1% | [2]; [7] -11% | [2]; [8] -23% | [2]; at 50.0 µM -5.45% | [3]; [7] -12% | [3]; [8] -24% | [3]; at 50.0 µM -6.5% | [4]; [7] -29% | [4]; [8] -88% | [4]; at 50.0 µM 15% | [5]; [7] -7% | [5]; [8] -13% | [5]; at 50.0 µM -23.1% | [6]; [7] -2% | [6]; [8] -5% | [6]; at 50.0 µM 9.4%

CCOC(=O)CSc1c(C(=O)OCC)c(=O)n(-c2ccccc2)c(=S)n1-c1ccccc1
active: [1]; [8] 90% | [1]; at 50.0 µM 85.2% | [2]; [8] 89% | [2]; at 50.0 µM 87.2% | [3]; [7] 75% | [3]; [8] 94% | [3]; at 50.0 µM 87.8% | [4]; [8] 91% | [4]; at 50.0 µM 80.8% | [5]; [8] 90% | [5]; at 50.0 µM 85.8% | [6]; [7] 74% | [6]; [8] 89% | [6]; at 50.0 µM 81.8%
inactive: [1]; [7] 60% | [2]; [7] 44% | [4]; [7] 54% | [5]; [7] 31%

CCCCC#C[I+]c1ccccc1
active: [1]; at 50.0 µM 90.5% | [2]; at 50.0 µM 93% | [3]; at 50.0 µM 93.2% | [4]; at 50.0 µM 91.2% | [5]; at 50.0 µM 87.5% | [6]; at 50.0 µM 89.3%
inactive: [1]; [7] 66% | [1]; [8] 66% | [2]; [7] 46% | [2]; [8] 46% | [3]; [7] 54% | [3]; [8] 54% | [4]; [7] 58% | [4]; [8] 58% | [5]; [7] 32% | [5]; [8] 32% | [6]; [7] 65% | [6]; [8] 65%
